This is a sample that favours compounds with a hit; in the whole collection about 6.6% have one here.
HT1080 IDH1KD tx: toxicity to HT-1080 IDH1 knockdown cells (counter line); HT-1080 IDH1 knockdown viability, ATP luminescence, 48 h; AID 686971; Potency, µM (top dose mostly 46.1 µM), usual class: cytotoxic; 2% of 360,000 active
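After a 2 h attachment period, IDH1KD HT-1080 cells took pin-transferred compound for 48 h at 37 °C; ATP-based luminescence after 10 min room-temperature reagent incubation reported viability.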
KB-3-1 cytotox: KB-3-1 parental cell cytotoxicity. 1.4% of 400,000 active. KB-3-1 viability, CellTiter-Glo ATP luminescence, 72 h. AID 1347075. Potency, µM (doses to about 46.1 µM), hits mostly cytotoxic; further: nearly all actives have a fitted effect of over 60% in size
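Cells are dispensed, compounds pinned in, plates held at 37 °C for 72 h, then CellTiter-Glo is added and luminescence read after 10 minutes. Cell line: parental KB-3-1 in phenol-red-free DMEM, 10% FBS.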
TGFb inhibitor: inhibitors of TGF-b signaling; HepG2 CAGA-GFP TGF-b/SMAD3 reporter, GFP fluorescence, 18 h; TGF-beta stimulated, 500 pg/mL final; Potency, µM (top dose mostly 46.1 µM), hits mostly inhibitors; 1.2% of 410,000 active; further: nearly all actives have a fitted effect of over 65% in size
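HEPG2 CAGA-GFP reporter cells (1000/well, DMEM with 1% FBS) received compounds, then recombinant TGF-beta at 500 pg/mL final for 18 hours at 37 degrees C. Per-cell GFP summed per well was normalised to unstimulated and stimulated DMSO controls before curve fitting.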
KB-V1 MDR tox: kills drug-selected multidrug resistant KB-V1 cells; 3.4% of 400,000 active; Potency, µM (top dose mostly 46.1 µM), actives largely listed as cytotoxic; KB-V1 MDR cells viability, CellTiter-Glo, 72 h; further: nearly all actives have a fitted effect of over 60% in size
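KB-V1, DMEM (no phenol red) + 10% FBS; cpd pin-transferred, titration series; 72 h, 37 degrees C; CellTiter-Glo, luminescence. Data normalized, curve-fit.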
HT1080NT lethal: kills 2HG-producing HT-1080-NT fibrosarcoma cells; 1.6% of 360,000 active; Potency, µM (top dose mostly 46.1 µM), actives largely listed as cytotoxic; HT-1080-NT fibrosarcoma viability, CellTiter-Glo ATP luminescence, 48 h;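 further: NT is the 2HG producing partner of a matched IDH1 knockdown line; nearly all actives have a fitted effect of over 55% in size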
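Fibrosarcoma NT cells, 750 per well in 5% FBS RPMI, were exposed to compound for 48 hours. Viability: CellTiter-Glo luminescence.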
HepG2 viability: kills HepG2 cells in TGF-b inhibitor counter-screen; Potency, µM (titrated, usually from 46.1 µM), actives largely listed as cytotoxic; HepG2 CAGA-GFP viability, ATP luminescence, 18 h; 0.76% of 410,000 active
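HepG2 CAGA-GFP cells (1000/well, DMEM with 1% FBS) received compound, then TGF-beta at 500 pg/mL final, and were incubated 18 hours at 37 degrees C. Viability was read by CellTiter-Glo luminescence. Media-only wells were set as complete cell-killing and DMSO as no toxicity.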
Large screens that a line does not name were inactive. The call rests on the fitted dose curve; in most records, active means well fitted curve in the direction sought with a large enough effect; inconclusive means small, poorly fitted or top-dose-only effect, or another doubt; inactive means no such curve, though single readings can be large; an effect the other way counts as inactive or inconclusive.

CCCCCCCCCCCCCCCC(=O)OC(CC(=O)O)C[N+](C)(C)C (stereo not given)	HT1080 IDH1KD tx inconclusive, KB-3-1 cytotox 3.7µM, HT1080NT lethal 9.2µM
Cc1cccc(NC(=O)C2(c3cccs3)CCOCC2)c1	none
CCOC(=O)CCCC(=O)N1CCN(/[N+]([O-])=N/Oc2ccc([N+](=O)[O-])cc2[N+](=O)[O-])CC1	TGFb inhibitor inconclusive (no result: HT1080 IDH1KD tx, KB-3-1 cytotox, KB-V1 MDR tox, HT1080NT lethal)
CCOC(=O)c1c(NC(=O)COC(=O)c2ccccn2)sc(C)c1C	KB-V1 MDR tox inconclusive
COc1ccc(N2CCN(S(=O)(=O)c3ccc(OC)c(-c4noc(C)n4)c3)CC2)cc1	none (no result: HT1080 IDH1KD tx, KB-3-1 cytotox, KB-V1 MDR tox, HT1080NT lethal)
COc1cccc(NC(=O)CSc2nnc(Cc3cccs3)n2-c2ccc(C)cc2)c1	HT1080 IDH1KD tx inconclusive, KB-V1 MDR tox 8.2µM
CNc1nc(-c2ccccc2)c(-c2ccccc2)s1	none (no result: KB-3-1 cytotox, TGFb inhibitor, KB-V1 MDR tox, HepG2 viability)
O=C(/C=C/c1ccco1)Oc1cc(Br)cc(/C=N/NC(=O)c2ccccc2O)c1	HT1080 IDH1KD tx 1.8µM, KB-3-1 cytotox inconclusive, TGFb inhibitor 10µM, KB-V1 MDR tox inconclusive, HT1080NT lethal inconclusive
COc1ccc2c(c1)-c1nc(NC(=O)c3ccc(OC)c(Br)c3)sc1CC2	none (no result: HT1080 IDH1KD tx, HT1080NT lethal)
C=C[C@]1(C)C=C2C(=O)[C@@]3(O)OC(=O)[C@@]4(CCCC(C)(C)[C@H]34)[C@@]2(O)CC1	HT1080 IDH1KD tx 2.9µM, KB-3-1 cytotox 4.6µM, TGFb inhibitor inconclusive, KB-V1 MDR tox inconclusive, HT1080NT lethal 2.9µM, HepG2 viability 5.6µM
CN(C)c1cccc(F)c1C(=O)NC(=O)Nc1ccc(Cl)cc1	HT1080 IDH1KD tx inconclusive, KB-3-1 cytotox 3.7µM, TGFb inhibitor inconclusive, KB-V1 MDR tox 1.8µM, HT1080NT lethal inconclusive
CCn1c(SCC(=O)Nc2ccccc2N2CCOCC2)nnc1-c1ccccc1	KB-V1 MDR tox 18.4µM
Cc1noc(C)c1CSc1nc2[nH]ncc2c(=O)n1-c1ccccc1	HT1080 IDH1KD tx 0.52µM, KB-3-1 cytotox inconclusive, KB-V1 MDR tox inconclusive, HT1080NT lethal inconclusive
O=[N+]([O-])c1ccc(N=Nc2ncc[nH]2)cc1	HT1080 IDH1KD tx 6.51µM, KB-3-1 cytotox inconclusive, KB-V1 MDR tox inconclusive, HT1080NT lethal 18.4µM
CC(C)CNC(=O)c1coc(=O)c(Br)c1	HT1080 IDH1KD tx 11µM, KB-3-1 cytotox 6.3µM, TGFb inhibitor 14µM, KB-V1 MDR tox inconclusive, HT1080NT lethal inconclusive
O=C(c1ccccc1F)N1N=C(C(F)(F)F)CC1(O)c1ccccc1 (stereo not given)	none
O=C(Nc1sc2c(c1C(=O)NCc1ccco1)CCCC2)c1cc(=O)c2ccccc2o1	none (no result: HT1080 IDH1KD tx, KB-3-1 cytotox, TGFb inhibitor, KB-V1 MDR tox, HT1080NT lethal)
Cn1c(NCc2ccccc2)nc2cc(-c3ccccc3)sc2c1=O	none
Cc1cc(C)c(NC(=O)c2cccc3c2C(=O)N(C2CCCCC2)C3)c(C)c1	KB-3-1 cytotox 21µM, KB-V1 MDR tox inconclusive
COc1cc(-c2noc(-c3ccc(N(C)C)c([N+](=O)[O-])c3)n2)cc(OC)c1OC	none (no result: HT1080 IDH1KD tx, HT1080NT lethal)
NC(=O)CSc1nnc(-c2cccs2)n1Cc1ccco1	KB-V1 MDR tox inconclusive
CCn1c(SCC(=O)N/N=C/c2ccc(C)s2)nc2ccccc21	HT1080 IDH1KD tx inconclusive, KB-3-1 cytotox 13µM, TGFb inhibitor inconclusive, KB-V1 MDR tox inconclusive, HT1080NT lethal inconclusive
NC(=O)c1cc2c3ccccc3ccn2c1-c1ccccc1	HT1080 IDH1KD tx inconclusive, KB-3-1 cytotox 1.2µM, TGFb inhibitor inconclusive, KB-V1 MDR tox 0.65µM, HT1080NT lethal 1.6µM
O=C(Nc1cccc(C(=O)N2CCN(c3ccc(F)cc3)CC2)c1)c1nsc2ccccc12	none (no result: HT1080 IDH1KD tx, HT1080NT lethal)
Cc1ccc(S(=O)(=O)c2nc(-c3cccc(C)c3)oc2N2CCN(c3ccccc3)CC2)cc1	none (no result: HT1080 IDH1KD tx, HT1080NT lethal)
COc1ccc(N(C)C(=O)CCC(=O)Nc2ccc3nc(N4CCOCC4)cc(C)c3c2)c(OC)c1	KB-3-1 cytotox inconclusive, KB-V1 MDR tox 16µM
O=C(OCc1nnc(-c2ccc(Cl)cc2)o1)c1ccc(O)cc1	none
COC(=O)c1ccc(NC(=O)c2c(NCc3ccc(OC)c(OC)c3)sc3c2CCCC3)cc1	TGFb inhibitor inconclusive, KB-V1 MDR tox inconclusive (no result: HT1080 IDH1KD tx, HT1080NT lethal)
COc1ccc(S(=O)(=O)c2c(SC)nn(CC(=O)Nc3cccc(C)c3C)c2N)cc1	TGFb inhibitor inconclusive (no result: HT1080 IDH1KD tx, HT1080NT lethal)
Cc1noc(C)c1CSc1nc2ccccc2c(=O)n1-c1ccc(F)cc1F	HT1080 IDH1KD tx 16µM, KB-3-1 cytotox 7.3µM, KB-V1 MDR tox 21µM, HT1080NT lethal inconclusive
CCc1ccc(NC(=O)N(Cc2cccnc2)Cc2ccco2)cc1	KB-V1 MDR tox 15µM
O=C(COc1nsnc1N1CCOCC1)N/N=C/c1ccccc1O	HT1080 IDH1KD tx 14.6µM, KB-V1 MDR tox inconclusive, HT1080NT lethal inconclusive
COc1ccc(NC(=S)N/N=C/c2ccc(F)c(F)c2)cc1	HT1080 IDH1KD tx 21µM, KB-3-1 cytotox inconclusive, KB-V1 MDR tox inconclusive, HT1080NT lethal inconclusive
